Test results as given in the supplement of paper PMC7156485.

Legend:
Conditions in all cases: concentration: 10 µM; 24 h
HCC1569 [1] = assay: cell number relative to DMSO (% of DMSO); higher = more cells (less growth inhibition / toxicity)
In short: (§1)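 After 24 h at 37 °C with compounds at 10 µM, in triplicate, HCC1569 and TDF cells were fixed with 3.7% formaldehyde. Immunostaining used a rabbit anti-H1.0 antibody and an AlexaFluor 647 secondary, with DAPI, and six fields per well were imaged at ×10. H1.0 nuclear intensity or cell number is presented as percent of the plate control, from the median of replicates, with HCC1569 values smoothed for positional effects.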

TDF [2] = assay: as above
In short: as §1

TDF [3] = assay: H1.0 immunofluorescence intensity relative to DMSO (% of DMSO); higher = stronger H1.0 induction, active = 120 or more
In short: as §1

HCC1569 [4] = assay: H1.0 immunofluorescence intensity relative to DMSO (% of DMSO); higher = stronger H1.0 induction, active = 140 or more
In short: as §1
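For H1.0 immunofluorescence intensity relative to DMSO in this document: TDF is a line of transformed human dermal fibroblasts of mesenchymal origin.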
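For cell number relative to DMSO in this document: TDF denotes transformed human dermal fibroblasts of mesenchymal origin.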

| SMILES | cell number (HCC1569 [1]) | cell number (TDF [2]) | H1.0 immunofluorescence intensity (TDF [3]) | H1.0 immunofluorescence intensity (HCC1569 [4]) |
| --- | --- | --- | --- | --- |
| COC(=O)C1=C(C)NC(C)=C(C(=O)OCCN(C)Cc2ccccc2)C1c1cccc([N+](=O)[O-])c1.Cl (stereo unspecified) [Nicardipine hydrochloride] | 96.7 | 103 | 99.2 (inactive) | 100 (inactive) |
| CCCCCCCCCCCCCCCCCCC(=O)O [Nonadecanoic acid] | 96.7 | 102 | 101 (inactive) | 98 (inactive) |
| O=c1c(O)c(-c2ccc(O)cc2)oc2cc(O)cc(O)c12 [Kaempferol] | 98.4 | 93.9 | 93.5 (inactive) | 115 (inactive) |
| O=c1[nH]c(=O)n(C2CC(O)C(CO)O2)cc1Br (stereo unspecified) [5-Bromo-2'-deoxyuridine] | 99 | 106 | 95.7 (inactive) | 105 (inactive) |
| COc1ccc(C(=O)Nc2sc3c(c2C(N)=O)CCCC3)cc1OC [Flt-3 Inhibitor] | 96.7 | 105 | 94.7 (inactive) | 119 (inactive) |
| C#CCN1C(C)=C(C(=O)OC)C(c2cccc([N+](=O)[O-])c2)C(C(=O)OCC)=C1C (stereo unspecified) | 97.2 | 107 | 89.2 (inactive) | 103 (inactive) |
| COc1ccc(Cl)cc1NC(=O)Nc1cc(C)nc2ccccc12 [IGF-1R Inhibitor II] | 103 | 97.7 | 98.8 (inactive) | 106 (inactive) |
| NS(=O)(=O)c1ccc(S(=O)(=O)Nc2cccc3c(Cl)c[nH]c23)cc1 [N~1~-(3-chloro-1H-indol-7-yl)-1,4-benzenedisulfonamide] | 95.3 | 103 | 96.2 (inactive) | 107 (inactive) |
| CCCCCN(C)CCC(O)(P(=O)(O)O)P(=O)(O)O [Ibandronate] | 103 | 100 | 98.4 (inactive) | 97.2 (inactive) |
| CC(C)C1C2CCC(C2)C1N.Cl (stereo unspecified) | 99.9 | 105 | 93 (inactive) | 90.8 (inactive) |
| CC(C)Cc1ccc(CC(=O)O)cc1 [(4-isobutylphenyl)acetic acid] | 101 | 110 | 91.5 (inactive) | 93.1 (inactive) |
| Cc1ccc(S(=O)(=O)NC(Cc2ccccc2)C(=O)CCl)cc1 [N-p-Tosyl-L-phenylalanine chloromethyl ketone] | 85.5 | 84.6 | 102 (inactive) | 113 (inactive) |
| O=C(O)CNC(=O)C(CS)Cc1ccccc1 (racemic) [DL-Thiorphan] | 105 | 95.5 | 93.4 (inactive) | 96.1 (inactive) |
| CCCCCCCCCCCCCCCCOCC(CO)OC(C)=O (stereo unspecified) [1-Hexadecyl-2-O-acetyl-glycerol] | 106 | 99.8 | 98.3 (inactive) | 86.3 (inactive) |
| C=CC[N+]1(C2CC3C4CCC5CC(O)C(N6CCOCC6)CC5(C)C4CCC3(C)C2OC(C)=O)CCCC1.[Br-] (stereo unspecified) [Rocuronium bromide] | 107 | 104 | 99.6 (inactive) | 99.4 (inactive) |
| Br.CN=c1nc(-c2ccccc2)n(-c2ccccc2)s1 | 97.5 | 107 | 90.9 (inactive) | 111 (inactive) |
| CCCCCCCCCCCCCCCC(O)C(N)CO (racemic) [DL-erythro-Dihydrosphingosine] | 102 | 87.8 | 108 (inactive) | 96.9 (inactive) |
| CCOC(=O)C12CC1C(=NO)c1ccccc1O2 (stereo unspecified) | 100 | 105 | 93.9 (inactive) | 97.2 (inactive) |
| CCN(CC)CCCCN1c2ccccc2Oc2ccc(Cl)cc21.Cl [Akt Inhibitor X] | 83 | 87.1 | 108 (inactive) | 150 (active) |
| CNCC(O)c1cccc(O)c1.Cl (stereo unspecified) [Phenylephrine hydrochloride] | 107 | 101 | 97.5 (inactive) | 94.3 (inactive) |
| COc1ccc(S(=O)(=O)N2CCC[C@H]2C(=O)Nc2cc(C)cc(C)c2)cc1 | 101 | 113 | 95.5 (inactive) | 102 (inactive) |
| Cn1cc[nH]c1=S [Methimazole] | 107 | 103 | 97.9 (inactive) | 102 (inactive) |
| O=C(O)Cc1sc(-c2ccccc2)nc1-c1ccc(Cl)cc1 [Fentiazac] | 91.8 | 107 | 89.6 (inactive) | 116 (inactive) |
| Nc1c2c(nc3ccccc13)CCCC2O.O=C(O)C=CC(=O)O (stereo unspecified) [Hydroxytacrine maleate] | 104 | 103 | 96.8 (inactive) | 83.4 (inactive) |
